# Some structures have more than one record in an assay (separate samples or runs), and their calls can disagree. Activity calls are given as the source filed them. How the source made its calls: active means hit-call score of the fitted dose curve at least 0.9, where 1 is the maximum; inactive means score below 0.9.
# Experiment: ATG_EGR_CIS: Attagene CIS-FACTORIAL HepG2 Assay for human Early Growth Response 1 (EGR1) (AID 2282938)
# Details: HepG2 Attagene CIS-FACTORIAL EGR reporter mRNA; actives raise or lower the signal
# Experimental: ATG_CIS is a cell-based, multiplexed-readout assay that uses HepG2, a human liver cell line, with measurements taken at 24 hours after chemical dosing in a 24-well plate.ATG_EGR_CIS is one of 52 assay component(s) measured or calculated from the ATG_CIS assay. It is designed to make measurements of mRNA induction, a form of inducible reporter, as detected with fluorescence intensity signals by Reverse transcription polymerase chain reaction (RT-PCR) and Capillary electrophoresis technology.Data from the assay component ATG_EGR_CIS was analyzed into 1 assay endpoint. This assay endpoint, ATG_EGR_CIS, was analyzed with bidirectional fitting relative to DMSO as the negative control and baseline of activity. Using a type of inducible reporter, measures of mRNA for gain or loss-of-signal activity can be used to understand the reporter gene at the transcription factor-level as they relate to the gene EGR1. Furthermore, this assay endpoint can be referred to as a primary readout, because this assay has produced multiple assay endpoints where this one serves a reporter gene function. To generalize the intended target to other relatable targets, this assay endpoint is annotated to the dna binding intended target family, where the subfamily is zinc finger.
# Human liver HepG2 cells are transiently transfected with multiple reporter transcription units (MRTUs) in 6-well plates using FuGene 6 reagent (Roche; 3 ml FuGene/1 mg DNA). The MRTU constructs are regulated by a cis-regulating element (promoter). […] A major difference between the CIS and TRANS system is that in CIS activities of endogenous TFs are measured, whereas the TRANS assay evaluates changes in activities of exogenous, chimeric NR-Gal4 proteins. […] At the end of 24 hour incubation, total RNA was isolated using TriZol reagent (Invitrogen). The isolated RNA is then reverse-transcribed using oligo(dT) primer and Mo-MLV reverse transcriptase (Invitrogen) with DNAse I (Ambion) treatment for 30 min. The one-tenth of the produced cDNA was amplified by PCR using Taq DNA polymerase (Invitrogen) and two reporter sequence-specific primers. The PCR products were fluorescently labeled by primer extension with 6-arboxyfluorescein (6-FAM) 5'-labeled reporter sequence-specific primer (2 min at 95 C, 20 s at 68 C and 10 min at 72 C) and these products were digested with 5U of HpaI (New England Biolabs) for 2h at 37 C. The fragments were purified using Qiaquick PCR columns (Qiagen), analyzed on an ABI 3130xL genetic analyzer (Applied Biosystems) with peak positions identified by using a set of X-rhodamine (ROX)-labeled MapMarker1000 molecular weight standards (BioVentures). The raw capillary electrophoresis data was processed using Attagraph software (Attagene).
Compound,outcome,AC50
CC(=O)Nc1ccc(N=Nc2cc(C)ccc2O)cc1,inactive,–
O=S(=O)(OCCOC(F)(F)F)C(F)(F)F,inactive,–
CC(C)OC(=O)c1ccccc1C(=O)OC(C)C,inactive,–
CC(C)=CCCC(C)CCOC(=O)C(C)C (stereo not given),inactive,–
O=C(CC(=O)C(F)(F)C(F)(F)F)C(F)(F)F,inactive,–
OCC(F)(F)C(F)(F)C(F)(F)C(F)(F)C(F)(F)C(F)F,inactive,–
C#C[C@]1(O)CC[C@H]2[C@@H]3CCc4cc(OC)ccc4[C@H]3CC[C@@]21C,inactive,–
CC/C=C\CCOC(C)=O,inactive,–
C=C(C)C(=O)OCCC(F)(F)C(F)(F)C(F)(F)C(F)(F)C(F)(C(F)(F)F)C(F)(F)F,inactive,–
C(=C(c1ccccc1)c1ccccc1)c1ccccc1,inactive,–
FC(F)(F)C(F)(F)C(F)(F)C(F)(F)C(F)(F)C(F)(F)C(F)(F)I,inactive,–
CN(C)Cc1ccccc1O,inactive,–
CCCCCCCOC(=O)c1ccccc1C(=O)OCCCCCCC,inactive,–
CC(C)(C)C(=O)CC(=O)C(F)(F)C(F)(F)C(F)(F)F,inactive,–
O=S(=O)(O)c1ccc2ccccc2c1,inactive,–
CCCCNc1ccccc1,inactive,–
CC/C=C\CCOC(=O)c1ccccc1,inactive,–
OCCCC(F)(F)C(F)(F)C(F)(F)C(F)(F)C(F)(F)C(F)(F)C(F)(F)F,inactive,80.6 µM (active)
CCCCOc1ccc(N)cc1,inactive,–
O=C(O)C(F)(F)C(F)(F)C(F)F,inactive,–

Compound,outcome,AC50
FC(F)(F)C(F)(F)C(F)(F)CI,inactive,–
c1ccc(B(c2ccccc2)c2ccccc2)cc1,inactive,–
CCCCOCCOCCOC(=O)CCCCC(=O)OCCOCCOCCCC,inactive,–
c1ccc(-c2ccccc2-c2ccccc2)cc1,inactive,–
C=C(C)C(=O)OCC(F)(F)C(F)(F)C(F)(F)F,inactive,–
COC(OC(C)=O)c1ccccc1 (stereo not given),inactive,–
CCCCCCS,inactive,–
FC(F)(F)C(F)(F)C(F)(F)N(C(F)(F)C(F)(F)C(F)(F)F)C(F)(F)C(F)(F)C(F)(F)F,inactive,–
FC(F)(F)C(F)(F)C(F)(F)C(F)(F)C(F)(F)C(F)(F)CC1CO1 (stereo not given),inactive,–
CC(C)c1ccccc1N,inactive,–
Nc1ccc(S(=O)(=O)Nc2nccs2)cc1,inactive,–
O=S(=O)(O)C(F)(F)C(F)(F)C(F)(F)C(F)(F)C(F)(F)C(F)(F)C(F)(F)F,inactive,–
CCc1c(Br)c(Br)c(Br)c(Br)c1Br,inactive,–
Cc1ccc(S(=O)(=O)NCl)cc1,inactive,–
CC(C)(C)c1ccc(OC2CCCCC2O)cc1 (stereo not given),inactive,–
Cc1cc(C)cc(O)c1,inactive,–
FC(F)(F)C(F)(F)C(F)(F)C(F)(F)C(F)(F)C(F)(F)CCS,inactive,–
COC(=O)C1CCC(C(=O)OC)CC1 (stereo not given),inactive,–
CCC(=O)OCCc1ccccc1,inactive,–
